In PubChem BioAssay AID2417 (National Center for Advancing Translational Sciences (NCATS), 2010) one finds activity change (PNC), negative = inhibition data, which are given here for 61 compounds.

Out of some 140,000 compounds screened, about 4,300 (3.1%) were called active. Not shown: some 21% with an inconclusive outcome.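 The calls were made as follows: active = readout at or below -70, meaning at least 70% loss of cells showing the perinucleolar compartment, a nuclear body marking cancer cells; inconclusive = readout between -30 and a set limit; inactive = the rest.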 The list comes from a sample in which actives are over-represented; it also holds similar structures and randomly drawn compounds.

The test is described as follows: High Content Assay for Compounds that inhibit the Assembly of the Perinucleolar Compartment.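 Also: plate controls were DMSO wells for no effect and camptothecin positive control wells for full effect.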 The note with it: PC3M PTB-GFP, PNC prevalence imaging, 16 h; at 10 µM; stronger effect = lower value. Put shortly:
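Read-out is percentage of cells bearing a perinucleolar compartment, from automated 20x imaging of fixed, Hoechst-stained PC3M PTB-GFP cells. Cells were seeded 4 h, then exposed 16 h to compound (23 nl of library stock) in duplicate plates.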
On to `CC(C)CC(COCc1ccc(Cl)cc1)N1CCN(C(=O)c2ccc(C(F)(F)F)cc2)CCC1=O` (stereo unspecified), for which the activity change (PNC), negative = inhibition was 49.5% (inactive).

For `COc1ccccc1N1CCN(Cc2ccc(OC)c3ccccc23)CC1`, the activity change (PNC), negative = inhibition was -100% (active).

Take `CC(C)Oc1ccc(CC(=O)NNC(=S)Nc2ccc(Br)cc2)cc1`: the activity change (PNC), negative = inhibition was -113% (active).

For `CC1CCCCN1S(=O)(=O)c1ccc(S(=O)(=O)N(CC(=O)Nc2ccccc2)Cc2cccs2)cc1` (stereo unspecified), the activity change (PNC), negative = inhibition was -17.2% (inactive).

`CC(OC(=O)c1ccccc1N1C(=O)C2C3CCC(C3)C2C1=O)C(=O)c1ccccc1` (stereo unspecified): the activity change (PNC), negative = inhibition is -15.7% (inactive).

Consider `COC(=O)C1=C(C)N(C)C(=S)NC1c1ccccc1` (stereo unspecified), for which the activity change (PNC), negative = inhibition is -28.4% (inactive).

Regarding `FC(F)(F)c1cccc(-c2cc3ccccc3nc2N2CCCC2)c1`, the activity change (PNC), negative = inhibition is -94.9% (active).

For `Cc1cc(C)n(-c2nc(SCC(=O)N3CCCC3)c3c4c(sc3n2)CCCC4)n1`, the activity change (PNC), negative = inhibition is 26% (inactive).

For `CC1(C)C(C=C(Cl)Cl)C1C(=O)N(Cc1ccc(Cl)cc1)C1CCS(=O)(=O)C1` (stereo unspecified), the activity change (PNC), negative = inhibition was 32.1% (inactive).

As to `COc1cccc(/C=N/Nc2ncc(C(F)(F)F)cc2Cl)c1O`, the activity change (PNC), negative = inhibition was -85.6% (active).

For `O=C(Nc1ccn(Cc2ccccc2)n1)c1n[nH]c([N+](=O)[O-])c1Cl`, the activity change (PNC), negative = inhibition is 5.38% (inactive).

Take `Cc1ccc2[nH]c(C(=O)O)c(NC(=O)c3ccccc3[N+](=O)[O-])c2c1`: the activity change (PNC), negative = inhibition is 17.5% (inactive).

With `Cc1occc1C(=O)NNC(=S)NCC(C)C`, the activity change (PNC), negative = inhibition was -25.7% (inactive).

With `C=CCn1c(SCC(=O)/C(C#N)=C(\C)N)nc2sc(C)c(C)c2c1=O`, the activity change (PNC), negative = inhibition was -7.62% (inactive).

For `CCOc1ccccc1NC(=O)Nc1cc(OC)ccc1OC`, the activity change (PNC), negative = inhibition was 48.5% (inactive).

Consider `CCOc1ccc(C(=O)Nc2cc(OC)ccc2OC)cc1`, for which the activity change (PNC), negative = inhibition is -127% (active).

`Cc1cccc(N2CCN(C(=O)c3ccccc3NC(=O)C3CCCCC3C(=O)O)CC2)c1` (stereo unspecified): the activity change (PNC), negative = inhibition is 0.826% (inactive).

As to `CC(C)(C)NC(=O)Cn1nnc(-c2ccccc2Cl)n1`, the activity change (PNC), negative = inhibition was 25.1% (inactive).

Turning to `CC(C)NC(=S)N1CCN(C(c2ccccc2)c2ccccc2)CC1`, the activity change (PNC), negative = inhibition is 12% (inactive).

Take `CC(=O)Nc1ccc(N2CCOCC2)c(C(=O)Nc2cccc(C)c2)c1`: the activity change (PNC), negative = inhibition was -7.92% (inactive).

`CC1CCCN(S(=O)(=O)c2ccc(N(C(=O)c3cnccn3)C(C(=O)NC3CCCCC3)c3cccs3)cc2)C1` (stereo unspecified): the activity change (PNC), negative = inhibition was 13.4% (inactive).

`Cc1ccc(OCC(=O)Nc2ccc(-c3nnc(-c4ccco4)o3)cc2)cc1`: the activity change (PNC), negative = inhibition is 63.9% (inactive).

Take `COc1cc(NC(=O)N2CCOCC2)cc(OC)c1`: the activity change (PNC), negative = inhibition was 29.1% (inactive).

On to `COc1ccc(N2C(=O)CC(N3CCC(C(N)=O)CC3)C2=O)cc1` (stereo unspecified), for which the activity change (PNC), negative = inhibition was 19.9% (inactive).

As to `O=C(O)c1cccc(N=NN2CCCCCC2)c1`, the activity change (PNC), negative = inhibition was 12.1% (inactive).

On to `COc1ccc(Br)cc1C(=O)Nc1cccc(C)c1C`, for which the activity change (PNC), negative = inhibition was -16.5% (inactive).

With `CN1CCN(CC(=O)Nc2sc3c(c2C#N)CCC(C(C)(C)C)C3)CC1` (stereo unspecified), the activity change (PNC), negative = inhibition is -86.5% (active).

For the compound `Cn1ncc2c(NNC(=O)Cc3cccc4ccccc34)ncnc21`, the activity change (PNC), negative = inhibition was -13.1% (inactive).

As to `O=C(Nc1cccc(F)c1)c1ccc(S(=O)(=O)N2CCCC2)cc1`, the activity change (PNC), negative = inhibition was 8.69% (inactive).

`CC(Sc1cccc[n+]1[O-])C(=O)Nc1cccc(S(=O)(=O)N2CCOCC2)c1` (stereo unspecified): the activity change (PNC), negative = inhibition was -7.27% (inactive).

As to `CCOC(=O)c1ccc(NC(=O)CSc2nnc(COc3ccccc3OC)n2C)cc1`, the activity change (PNC), negative = inhibition was -83.9% (active).

For the compound `Cc1ccc(NC(=O)CC2C(=O)N(Cc3ccccc3)C(=S)N2NC(=O)c2cccc(F)c2)c(C)c1` (stereo unspecified), the activity change (PNC), negative = inhibition is -107% (active).

As to `CCCCOc1ccc(CSC(=N)N)cc1[N+](=O)[O-]`, the activity change (PNC), negative = inhibition was -6.06% (inactive).

In the case of `CCCn1nc(NS(=O)(=O)c2ccccc2)c2cc3cc(C)ccc3nc21`, the activity change (PNC), negative = inhibition was 9.97% (inactive).

In the case of `O=C1NC(c2ccccc2)=NC1(Nc1ccccn1)C(F)(F)F` (stereo unspecified), the activity change (PNC), negative = inhibition was 23.3% (inactive).

Take `O=C(O)Cc1ccc(NC(=O)c2cccs2)cc1`: the activity change (PNC), negative = inhibition is -2.77% (inactive).

Consider `S=C(NCCc1ccccc1)NCc1ccccc1Cl`, for which the activity change (PNC), negative = inhibition was 29.5% (inactive).

As to `COc1ccc(C2SCCN2S(=O)(=O)c2ccccc2)cc1OC` (stereo unspecified), the activity change (PNC), negative = inhibition was -9.05% (inactive).

Turning to `Cc1ccc2[nH]c(=O)c(CC=C(Cl)Cl)c(C)c2c1`, the activity change (PNC), negative = inhibition is 8.75% (inactive).

With `C[N+]1(CC(O)COc2ccccc2)CCN(C(=O)c2ccc([N+](=O)[O-])cc2)CC1` (stereo unspecified), the activity change (PNC), negative = inhibition was 13% (inactive).

In the case of `NC1=NC(=O)C(Cc2cccc(Cl)c2)S1` (stereo unspecified), the activity change (PNC), negative = inhibition is 22.5% (inactive).

With `COCCCn1c2nc3ccccc3nc2c2c(=O)n(Cc3ccc(Cl)cc3)c(C)nc21`, the activity change (PNC), negative = inhibition was 39.8% (inactive).

With `Cc1ccnc(N2CCCC(C(=O)Nc3cc(F)ccc3C)C2)n1` (stereo unspecified), the activity change (PNC), negative = inhibition is -22.4% (inactive).

For the compound `Cc1cccc(N=C2NN=C(c3c[nH]c4ccccc34)CS2)c1`, the activity change (PNC), negative = inhibition was 57.4% (inactive).

Regarding `Cc1ccc(N(C(=O)C(F)(F)F)C(C(=O)NC2CCCCC2)c2ccncc2)cc1C` (stereo unspecified), the activity change (PNC), negative = inhibition was 0.653% (inactive).

With `COc1ccc(/C=N/NC(=O)c2ccccc2)cc1OS(=O)(=O)c1ccccc1`, the activity change (PNC), negative = inhibition was 45.9% (inactive).

As to `COC(=O)[C@@H]1CC[C@H](C)[C@@H](c2ccc(C)cc2)N1C(=O)c1ccc(/C=N/O[C@H](C)c2cn([C@@H]3COC[C@H]3O)nn2)cc1`, the activity change (PNC), negative = inhibition is 39.9% (inactive).

As to `Cc1ccc(-c2nc(CS(=O)CC(=O)NC3CCCC3)c(C)o2)cc1` (stereo unspecified), the activity change (PNC), negative = inhibition is -106% (active).

For the compound `CCCCC(C(=O)OCC(=O)c1ccc(OC)cc1)N1C(=O)c2ccccc2C1=O` (stereo unspecified), the activity change (PNC), negative = inhibition was -100% (active).

Consider `O=C(NNC1CC(=O)N(c2cccc(Cl)c2)C1=O)c1cccnc1` (stereo unspecified), for which the activity change (PNC), negative = inhibition is -121% (active).

Turning to `Cc1cc(Cl)ccc1NC(=S)N1CCC(C(N)=O)(N2CCCCC2)CC1`, the activity change (PNC), negative = inhibition is 74.5% (inactive).

On to `COc1ccccc1NC1=NC(c2ccc(Cl)cc2)N=C(N)N1` (stereo unspecified), for which the activity change (PNC), negative = inhibition is -92.7% (active).

On to `O=C(COC(=O)Cc1ccc(Br)cc1)Nc1c(F)c(F)c(F)c(F)c1F`, for which the activity change (PNC), negative = inhibition was 16.2% (inactive).

For `COC(=O)Cc1ccc(OCC(=O)Nc2ccc(OC(F)(F)F)cc2)cc1`, the activity change (PNC), negative = inhibition was -17.1% (inactive).

Regarding `COc1ccccc1CNC(=O)CN1CCC(n2cnc3cc(F)ccc32)CC1`, the activity change (PNC), negative = inhibition was 26.2% (inactive).

For the compound `CCCCN(CC)C(=O)c1ccccc1Oc1ccccc1`, the activity change (PNC), negative = inhibition is 6.14% (inactive).

As to `CC1(C)Cc2cccc(OCC(=O)N3CCN(c4ccc([N+](=O)[O-])cc4)CC3)c2O1`, the activity change (PNC), negative = inhibition is 7.92% (inactive).

In the case of `Cc1cc(C(C)(C)C)cc(C)c1N`, the activity change (PNC), negative = inhibition was 15.5% (inactive).

Regarding `CCN(CC)c1ccc(S(=O)(=O)N2CCOCC2)cc1NC(=O)CSc1cccc[n+]1[O-]`, the activity change (PNC), negative = inhibition is 11.8% (inactive).

Consider `Cc1nn(-c2ccccc2)c(-n2cccc2)c1C(=O)O`, for which the activity change (PNC), negative = inhibition was 4.84% (inactive).

In the case of `CCS(=O)(=O)Nc1ccc(C2=NN(S(=O)(=O)c3ccc(F)cc3)C(c3ccco3)C2)cc1` (stereo unspecified), the activity change (PNC), negative = inhibition is 13.9% (inactive).
